From PubChem BioAssay (NCATS)
Inconclusive results are not listed. Activity calls are given as the source filed them. The call rests on the fitted dose curve; in most records, active means well fitted inhibition curve with a large enough effect; inconclusive means small, poorly fitted or top-dose-only effect, or effect the other way; inactive means flat fitted curve, though single readings scatter.

Assay: qHTS for Inhibitors of Plasmodium falciparum (GB4) proliferation (AID 504315); further: nearly all actives have a fitted effect of over 50% in size
Settings: P. falciparum GB4 in erythrocytes, SYBR Green DNA, 72 h; series mostly up to 6.7 µM
From the text: Plasmodium falciparum is a virulent malarial parasite that kills 1-2 million people worldwide each year. Malaria not only inflicts tremendous suffering and morbidity on the human population, but has dramatically influenced the course of civilization with profound sociological and economic implications (Shah, S. 2010). Transmitted by mosquitoes, the sporozoite form of the parasite enters the blood stream to infect hepatocytes, where they become merozoites that infect red blood cells (erythrocytes). Within erythrocytes, merozoites begin a […] cycle of growth and division, after which the parasite is released to infect new red blood cells. Gametocytes, which form within erythrocytes as well, circulate in the bloodstream and are ingested by the mosquito, thereby completing the life cycle (see CDC website). To profile malarial lines for differential chemical responses and to identify inhibitors of malarial growth, an assay that measures P. falciparum growth and replication within erythrocytes was employed. This assay uses a DNA binding fluorescent dye (SYBR Green) to detect parasite DNA following cell lysis. Because mature erythrocytes lack DNA, only Plasmodium-derived DNA is detected. The P. falciparum line cp250, derived from a malarial isolate from Cambodia, (Mu, J., et al. 2010) was added to the panel of lines, Dd2, HB3, 7G8 and GB4 in this study. Laboratory of Assay Development and Screening Technology [ADST] and NIH Chemical Genomics Center [NCGC] Boston University, Chemistry Department, Center for Chemical Methodology and Library Development [CMLD-BU] NIH National Institute of Allergy and Infectious Diseases [NIAID]
ADST Assay Protocol Summary: The 1536-well SYBR Green viability assay was based on the method of Bennett et al (2004) and described previously in 1536-well format (Yuan J., et al. 2009). For screening 3 ul culture medium was dispensed into 1536 well black clear bottom plates (Aurora Biotechnologies) using a Multidrop Combi (Thermo Fisher Scientific Inc.), 23 nL compounds in DMSO were added by a pin transfer (Cleveland, P.H. and Koutz, P.J, 2005) using a pin tool-based delivery system (Kalypsys), and 5 ul of erythrocytes infected with P. falciparum one of five lines (cp250, Dd2, HB3, 7G8 or GB4, 0.3% parasitemia, 2.5% hematocrit final concentration) were added. The plates were incubated at 37C in a humidified incubator in 5% CO2 for 72 h, and 2 ul lysis buffer (20 mM Tris HCl, 10 mM EDTA, 0.16% saponin, 1.6% triton X, 10X SYBR Green I (supplied as 10,000X final concentration by Invitrogen) was added to each well. The plates were mixed for 25 sec with gentle shaking and incubated overnight at room temperature in the dark. The following morning, fluorescence intensity at 485(14) nm excitation and 535(25) nm emission wavelengths was measured on an EnVision (Perkin Elmer) plate reader. Plate reads were normalized relative to the control inhibitor (0.29 uM artemisinin) and vehicle (DMSO) wells present on each plate and then corrected by an algorithm using vehicle-only control plates at the beginning and end of the compound plate stack. References Shah, S. (2010). The Fever: how malaria has ruled humankind for 500,000 years. New York, Sarah Crichton Books. CDC web site, http://www.cdc.gov/malaria/about/biology/index.html Mu, J., Myers, R.A., Jiang, H., Liu, S., Ricklefs, S., Waisberg, M., Chotivanich, K., Wilairatana, P., Krudsood, S., White, N.J., et Plasmodium falciparum genome-wide scans for positive selection, recombination hot spots and resistance to antimalarial drugs Nature Genetics 2010, 42, pp 268-271 Bennett TN, Paguio, M., Gligorijevic, B., Seudieu, C., Kosar, A. D., Davidson, E., and Roepe, P. D. Novel, rapid, and inexpensive cell-based quantification of antimalarial drug efficacy Antimicrobial Agents Chemother. 2004, 48(5): pp 1807-10 Yuan J, Johnson RL, Huang RL, Wichterman J, Jiang HY, Hayton K, Fidock DA, Wellems TE, Inglese J, Austin CP, Su XZ. […]
Potency means the concentration at half of the fitted maximal effect.

Potency, active:
C=CCN1c2ccccc2[C@]23C[C@@H](C(=O)OC)N(S(=O)(=O)c4ccc([N+](=O)[O-])cc4)C2=NC(C(=O)OC)=C(C(=O)OC)[C@H]13 1.51 µM
CC#CCN1c2ccccc2[C@]23C[C@@H](C(=O)OC)N(S(=O)(=O)c4ccc(OC)cc4)C2=NC(C(=O)OC)=C(C(=O)OC)[C@H]13 2.13 µM
CCCC[C@]12Cc3c(ccc4ccccc34)[C@H](O1)C1=C(O2)C(=O)c2ccccc2C1=O 1.69 µM

Potency, inactive:
COC(=O)CCCC1=CC2=C(c3ccccc3)C(=O)C(C)(OC(=O)C3CCCC3)C(=O)C2=CN1C1CC1 (stereo not given)
COCCN1C(=O)N[C@@H](c2cccs2)C(C(C)=O)=C1C
COC/C=C/C1=CC2=CC(=O)C(C)(OC(=O)c3cnc4ccccc4n3)C(=O)C2=CN1C1CCCCC1 (stereo not given)
COC(=O)C1=C(C(=O)OC)[C@@H]2Nc3ccccc3[C@@]23C[C@@H](C(=O)OC)N(C(C)=O)C3=N1
CCN1C(=O)N[C@@H](c2cccc(C(F)(F)F)c2)C(C(C)=O)=C1C
COC(=O)[C@@H]1[C@H](CCc2ccccc2)NC(=O)N(Cc2ccccc2)[C@@H]1C
COC/C=C/C1=CC2=CC(=O)C(C)(OC(=O)c3cnc4ccccc4n3)C(=O)C2=CN1Cc1ccc(OC)cc1 (stereo not given)
CCN1C(=O)N[C@H](c2ccccc2)C(C(C)=O)=C1C
COC(=O)CCC(=O)OC1(C)C(=O)C=C2C=C(C3CC3)N(CC(C)C)C=C2C1=O (stereo not given)
COC(=O)C1=C(C(=O)OC)[C@@H]2Nc3ccccc3[C@@]23C[C@@H](C(=O)OC)N(S(=O)(=O)c2ccc(C)cc2)C3=N1
COC(=O)CCCC1=CC2=CC(=O)C(C)(OC(=O)c3cccs3)C(=O)C2=CN1c1ccccc1 (stereo not given)
C=C(C(C)=O)C(O)C=Cc1ccco1 (stereo not given)
C[C@H]1Cc2c(COc3ccccc3)nc3c(c2CO1)CN(C(=O)NCCc1c[nH]c2ccccc12)CC3
COC(=O)CCCC1=CC2=C(c3ccccc3)C(=O)C(C)(OC(=O)C3CCCC3)C(=O)C2=CN1CC1CC1 (stereo not given)
CC(C)OCCCN1C=C2C(=O)C(C)(OC(=O)CCc3ccccc3)C(=O)C=C2C=C1c1ccc(C#N)cc1 (stereo not given)
CC(CCN1CCCc2nc(C)c(C)cc21)=NO[C@H](C)c1cn([C@@H]2COC[C@@H]2O)nn1
COCCN1C(=O)N[C@@H](c2ccco2)C(C(=O)OC)=C1C
COC(=O)C1=C(C)N(Cc2ccccc2)C(=O)N[C@H]1CCc1ccccc1
C[C@H]1Cc2c(-c3ccccc3)nc3c(c2CO1)CN(C(=O)C1CCCCC1)CC3
COC(=O)C1=C(C)N(CC2CC2)C(=O)N[C@H]1c1ccccc1
CCOC(=O)CN1C(=O)N[C@@H](c2cccc(F)c2)C(C(=O)OC)=C1C
COC(=O)C1=C(C(=O)OC)[C@@H]2N(Cc3ccccc3)c3ccccc3[C@@]23C[C@@H](C(=O)OC)N(C(=O)C2CCC2)C3=N1
C[C@H]1Cc2c(-c3ccccc3)nc3c(c2CO1)CN(C(=O)C1CC1)CC3
COC(=O)C1=C(C(=O)OC)[C@@H]2N(C)c3ccccc3[C@@]23C[C@@H](C(=O)OC)N(S(=O)(=O)c2ccc(C)cc2)C3=N1
COc1ccc(-c2nc3c(c4c2C[C@H](c2ccccc2)OC4)CN(S(=O)(=O)c2ccc4c(c2)OCCN4C)CC3)c(C)c1
C=CCN1C=C2C(=O)C(C)(OC(=O)C3CCCC3)C(=O)C(c3ccccc3)=C2C=C1CCCC(=O)OC (stereo not given)
COC(=O)CCC(=O)OC1(C)C(=O)C2=CN(C3CC3)C(c3ccc(OC)cc3)=CC2=C(Br)C1=O (stereo not given)
COC(=O)CCCC1=CC2=CC(=O)C(C)(OC(=O)c3cccs3)C(=O)C2=CN1c1ccc(CO)cc1 (stereo not given)
CCN1C(=O)N[C@@H](c2ccc(Br)cc2)C(C(C)=O)=C1C
CCN1C(=O)N[C@@H](c2cccc(C(F)(F)F)c2)[C@@H](C(=O)OC)[C@H]1C
COC(=O)C1=C(C(=O)OC)[C@@H]2N(C)c3ccc(OC)cc3[C@@]23C[C@@H](C(=O)OC)N(C(=O)c2ccc(Br)cc2)C3=N1
CCCCC1=CC2=CC(=O)C(C)(OC(=O)CC)C(=O)C2=CN1Cc1ccc(OC)cc1 (stereo not given)
COC[C@@H](O)[C@@H](OC)[C@H](OC)[C@H](Cc1c(OC)cc(OC)cc1OC)OC
CC#CCN1c2ccccc2[C@]23C[C@@H](C(=O)OC)N=C2NC(C(=O)OC)=C(C(=O)OC)[C@H]13
COc1ccc(-c2nc3c(c4c2C[C@H](c2ccccc2)OC4)CN(C(=O)NCCc2c[nH]c4ccccc24)CC3)c(C)c1
CCOC(=O)CN1C(=O)N[C@@H](c2cccc(F)c2)C(C(C)=O)=C1C
COC(=O)C1=C(C(=O)OC)[C@@H]2N(C)c3ccccc3[C@@]23C[C@@H](C(=O)OC)N(C(=O)C2CCC2)C3=N1
